# Laboratory results: the supplement of paper PMC6555819
# Tests used:
# Test in all cases: PBM binding z-score (relative to random genomic background probes); higher = stronger binding; sequences stand for … in GC…GCGATTGACAGCGTAGAATGAAGG
# [1] = test system: PPARg:RXRa DBDmut IVT, anti-RXR (DBD mutation: RXRa K156A/R161A, NR concentration 270 nM, RXRa partner concentration 90 nM)
# In short: (§1)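 Random background probes are the reference for binding z-scores. These scores derive from regression-normalized fluorescence on custom Agilent 4×180K protein-binding microarrays incubated 1 h with ligand-free nuclear receptor dimers. Binding was detected with antibodies against each partner (one per run).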
# [2] = test system: PPARg:RXRa IVT, anti-PPARg (NR concentration 270 nM, RXRa partner concentration 90 nM)
# In short: as §1
# [3] = test system: PPARg DBDmut:RXRa IVT, anti-PPARg (DBD mutation: PPARg1 K132A/R137A, NR concentration 270 nM, RXRa partner concentration 90 nM)
# In short: as §1
# [4] = test system: PPARg DBDmut IVT, anti-PPARg (DBD mutation: PPARg1 K132A/R137A, NR concentration 270 nM)
# In short: as §1
# [5] = test system: PPARg homodimer (NR concentration 180 nM)
# In short: as §1
# [6] = test system: PXR:RXRa (NR concentration 270 nM, RXRa partner concentration 90 nM)
# In short: as §1
# [7] = test system: PXR homodimer (NR concentration 270 nM)
# In short: as §1
# [8] = test system: RARa:RXR (NR concentration 270 nM, RXRa partner concentration 90 nM)
# In short: as §1
# [9] = test system: RARa homodimer (NR concentration 270 nM)
# In short: as §1
# [10] = test system: RARb:RXRa (NR concentration 270 nM, RXRa partner concentration 90 nM)
# In short: as §1
# [11] = test system: RARb homodimer (NR concentration 270 nM)
# In short: as §1
# [12] = test system: RARg:RXRa (NR concentration 270 nM, RXRa partner concentration 90 nM)
# In short: as §1
# [13] = test system: RARg homodimer (NR concentration 270 nM)
# In short: as §1
# [14] = test system: RXRa DBDmut IVT, anti-RXR (DBD mutation: RXRa K156A/R161A, NR concentration 90 nM)
# In short: as §1
# [15] = test system: RXRa homodimer (NR concentration 180 nM)
# In short: as §1
# [16] = test system: THRa:RXRa (NR concentration 90 nM, RXRa partner concentration 90 nM)
# In short: as §1
# [17] = test system: THRa homodimer (NR concentration 90 nM)
# In short: as §1
# [18] = test system: VDR homodimer (NR concentration 270 nM)
# In short: as §1
Sequence,PBM binding z-score [1],PBM binding z-score [2],PBM binding z-score [3],PBM binding z-score [4],PBM binding z-score [5],PBM binding z-score [6],PBM binding z-score [7],PBM binding z-score [8],PBM binding z-score [9],PBM binding z-score [10],PBM binding z-score [11],PBM binding z-score [12],PBM binding z-score [13],PBM binding z-score [14],PBM binding z-score [15],PBM binding z-score [16],PBM binding z-score [17],PBM binding z-score [18]
GGAACGAGGGCAAGGTGATAGCAGAGTTTGATGG,3.43,3.26,-0.452,-0.737,0.922,0.851,1.06,0.793,0.23,2.78,2.04,1.26,2.2,1.62,0.928,1.89,0.882,2.05
CCTGCTAGGTCAATGGTCAGCAAAAGCAGCTCGC,4.13,3.94,-0.42,-0.782,0.701,0.88,-0.358,1.49,-0.178,3.86,2.84,3.57,4.83,1.78,2.47,2.16,0.37,0.312
ACTAGTTGGTCAGCTGAGGTCACAGACAATTCGG,1.59,2.68,0.63,0.453,2.49,5.14,1.43,4.65,0.482,3.48,4.19,4.16,3.84,1.15,4.37,4.99,5.44,2.9
TTACCAAGTTGAAAGGTCGTTGATGCACGCCTTG,0.565,1.78,-0.471,0.0768,1.5,3.35,0.56,4.05,0.532,2.34,2.1,2.9,1.34,1.31,4.21,1.92,-0.189,1.58
AGGCAAAGTTCACTAGGTAACGTAAGATTCAGCT,2.96,4.77,1.25,1.49,3.61,4.02,2.73,2.94,1.73,4.61,3.64,4.78,5.51,4.22,3.75,2.15,0.37,4.15
CATACAGGGTCAGCTAGTCCAGAGTAGGGACGGC,1.14,2.25,0.656,0.108,1.92,2.36,-0.00687,2.91,0.913,3.94,2.88,4.26,4.24,1.65,4.04,2.86,0.757,1.68
ATATGTACGTTAAGGGTCATTCAGGTTGGTTCGC,0.825,3.15,3.4,3.29,2.8,5.22,2.21,4.96,1.35,3.21,3.82,3.89,2.96,2.12,4.64,3.3,1.45,4.32
TCATATAGGTACACAGGTGAAAGTCCGTAAGTTA,3.06,2.34,0.518,0.496,1.23,1,0.981,0.908,1.26,0.943,1.25,0.77,0.513,2.06,1.27,0.937,0.627,1.07
TAGCCTAGGTCAGATCGGGCCAGTATGCGCTATA,0.347,1.3,-0.699,-0.549,-0.654,0.891,-0.704,0.898,-0.754,3.16,2.29,2.85,3.88,-0.301,1.48,4.04,0.0471,-0.51
GCACGGAGGACAAGGTCAGAGCTTTGTCCGTAGA,-0.0936,0.429,-1.21,-1.21,0.85,1.72,-0.197,2.03,-0.486,3.27,3.22,3.17,3.57,1.01,2.56,2.89,1.58,0.622
GGAACGAGGGCAGTCGAGTTGATAGCATGGCGAT,2.24,1.29,-0.319,-0.59,-0.872,1.83,-0.252,-0.0532,-0.989,1.77,0.327,0.643,1.18,1.1,0.35,1.52,-0.895,1.02
GCTTGTAGATCAAGGTTAAGAAAGACTAAGCTAA,0.698,1.3,-0.233,0.273,0.452,0.314,-0.212,0.726,-0.0899,0.759,0.0928,0.389,0.229,-0.146,0.904,1.14,-0.422,-0.377
GCTAGTTGGTCAGTAAAAGTTCACACACCGGTCG,0.674,0.916,-0.358,0.138,2.26,3.43,3.27,2.53,1.14,2.73,3.69,3.04,2.42,1.07,1.82,1.46,0.436,2.91
CGAACTAGTTCATCCAGGACAGTGAATACATTGA,1.33,0.831,0.796,0.456,0.323,1.64,2.98,1.06,0.65,1.53,0.846,1.12,1.39,3.28,0.593,2.23,1.07,3.24
TCGAGTAGGTTGGGGGCATTCAGAATGGCGTCGA,1.25,2.38,3.04,5.62,0.737,2.82,1.75,1.98,0.0369,1.6,1.42,1.32,0.732,1.74,1.57,2.11,1.52,3.27
